These results are taken from PubChem BioAssay (NCI).

“And” between values parts separate entries of the source, which are not always exact repeats. Equal entries are not always repeated. Compounds without any hit were thinned out: in the full panel of roughly 83,000, 20% have a hit.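 Growth was measured after 48 h exposure to one concentration of compound in 96-well plates. Values under 10 count as active.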 A number with no mark means an inactive call. The source made the active and inactive calls.

The subject of this test is MDA-MB-468 breast. Description: NCI-60 one-dose screen, 48 h (100 = growth as untreated, 0 = no growth, -100 = all killed). The settings on record: 10 µM unless noted.

As for `O=c1oc2ccc(I)cc2c(=O)n1-c1ccc(I)cc1F`, the growth is -2.07% (active).

For `COc1ccc(/C=N/NC(=O)c2[nH]c3ccc(Br)cc3c2-c2ccccc2)o1`, the growth is 13%. For the compound `Cc1ccc(S(=O)(=O)N2CCc3ccccc3CC2)cc1`, the growth is -4.8% (active). As to `CC(C)n1nc(C#Cc2cccc(O)c2)c2c(N)ncnc21`, the growth is -44.2% (active). In the case of `Cc1ccc(O)c(C(=O)c2ccccc2)c1` it was 103%; in that of `COc1cc(-c2nc3ccc(-c4nnc(SCC(=O)Nc5ccc(C(C)=O)cc5)o4)cc3[nH]2)cc(OC)c1OC`, 101%; in that of `CC(=O)Nc1ccc2c(c1)Cc1c(F)c(F)c(F)c(F)c1-2`, 82.5%. In the case of `Cn1c2ccccc2c2c3c(c4c5ccc(Br)cc5oc4c21)C(=O)N(O)C3=O`, the growth was 46.2%. As to `Cc1cc(NC(=O)C2c3ccccc3C(=O)N(CC(C)C)C2c2cccs2)no1` (centres undefined), the growth was -56.6% (active). Consider `COc1ccc2[nH]cc(C(c3cc(F)cc(F)c3)c3c[nH]c4ccc(OC)cc34)c2c1`, for which the growth was 89.6%. As for `Clc1ccc(-c2nc(Br)cn3ccnc23)cc1`, the figure is 78.9%; as for `CCOC(=O)CC[C@H](NC(=O)c1ccc(N(C)Cc2cnc3nc(N)nc(N)c3n2)c2ccccc12)C(=O)OCC`, 27.1%; as for `COc1cc(-c2nccc3[nH]c(-c4cccc5[nH]ccc45)nc23)cc(OC)c1OC`, -26.1% (active). `CSc1nnc(-c2cc3c([nH]c4ccccc43)c(-c3cccc(O)c3)n2)n1-c1ccccc1`: the growth was 33.4%. As for `CCCCCCCCCC[N+](C)(C)C`, the growth was -31.3% (active). As for `NNc1ccc2ccccc2c1`, the growth was 83.7% and 88.7%. With `CCOC(=O)c1c(C)oc2ncnc(N3CCN(C(=S)Nc4ccccc4)CC3)c12`, the growth is 85.2%.

With `Cc1ccc(NC(=O)c2ccc(CN3CCN(C)CC3)c(I)c2)cc1Oc1ccc(-c2[nH]nc3ncnc(N)c23)cc1`, the growth was 105%. In the case of `OCCn1cc(-c2nc(-c3c[nH]c4ncccc34)cs2)c2cc(F)ccc21`, the growth was -11.1% (active).

As to `O=C1Nc2ccccc2/C1=C/c1cn(C(=O)c2c(Cl)cccc2Cl)c2ccccc12`, the growth is 32.7%.

For the compound `COc1ccccc1/C=C/C(=O)/C=C/c1ccccc1O`, the growth is -56.1% (active).

Turning to `CCC(=C(c1ccc(OCCN2CCCCCC2)cc1)c1ccc(OCCN2CCCCCC2)cc1)c1ccc(Cl)cc1`, the growth was -83.3% (active). Regarding `COC(=O)c1c2c(c(C)[n+]([O-])c1C)C(=O)C=C(NCc1cccc(Cl)c1)C2=O`, the growth was -66.3% (active). `Nc1ncncc1-c1ccc(F)cc1`: the growth is 105%. Take `CC1=NOC(=O)/C1=C\c1ccc(O)cc1`: the growth is 103%. For `CC(=O)Nc1c(Br)cc2c(c1Br)Cc1cc(Br)ccc1-2`, the growth is -35.2% (active). With `COc1cc2nnc3c4cccnc4[nH]c3c2cc1OC`, the growth was -69.9% (active).

Regarding `COc1ccc2c(c1)C(=O)/C(=C/c1ncc([N+](=O)[O-])n1C)O2`, the growth is -12.4% (active). On to `O=C(NCc1cn(Cc2cccc(Oc3ccccc3)c2)nn1)c1cccnc1NCc1ccc(Cl)cc1`, for which the growth was 17.3%. Regarding `Cc1ccccc1Nc1cc(O)c2c(=O)cc(-c3ccccc3)oc2c1`, the growth was -2.12% (active). As to `CN(C)c1ccc2nc3ccc(=O)cc-3sc2c1`, the growth is 15% and 29.5%. Take `C=CCN(CC#N)CC=C`: the growth was 101%. For `COc1ccc(CN2c3ccccc3Sc3ccccc32)cc1O`, the growth is 9.33% (active). As to `N#Cc1c(C(F)(F)F)cc(Nc2ccc3nc(NCCN4CCCC4)oc3c2)n2c1nc1ccccc12`, the growth is 34.1%. As for `Cn1c(=O)c2c3c(oc2c2ccccc21)C(=O)c1ccccc1C3=O`, the growth is -9.91% (active). For the compound `Nc1c(C(=O)Nc2cccc(Cl)c2)sc2ncc(Br)cc12`, the growth was 94.1%. Turning to `COc1ccc(C2=C(Nc3ccc(C(=O)Nc4ccccc4)cc3)C(=O)N(C)C2=O)cc1`, the growth is 88.1%. Take `COc1ccccc1NC(=O)N=Nc1c(O)[nH]c2ccccc12`: the growth was 86.1%. Take `CN(C)CCCN1c2ccccc2CCc2ccc(Cl)cc21`: the growth was -21.6% (active).
